Reference: PubChem BioAssay (NCATS)
“And” between values parts separate entries of the source, which are not always exact repeats. Identical values can stand only once. Results filed as inconclusive are left out. The source made the active and inactive calls. Unless noted, calls follow the shape of the dose curve; as a rule, active = well fitted curve in the direction sought with a large enough effect; inconclusive = small, poorly fitted or top-dose-only effect, or another doubt; inactive = no such curve, though single readings can be large; an effect the other way counts as inactive or inconclusive.

What was measured:
[1] = target: Alpha-galactosidase A (Homo sapiens) (UniProt P06280); assay: Counterscreen for Glucocerebrosidase Inhibitors: qHTS Assay for Human alpha-Galactosidase at pH 4.5 (AID 992); also: 0% is about no effect
Method in brief: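 Read-out is 4-methylumbelliferone fluorescence (365 nm excitation, 440 nm emission) after a pH 10 NaOH/glycine stop. Reactions held 2 nM enzyme and 80 uM substrate at pH 4.5 for 20 min at room temperature.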

[2] = target: DNA repair nuclease/redox regulator APEX1 (Homo sapiens) (UniProt P27695); assay: qHTS Validation Assay for Inhibitors of the Human Apurinic/apyrimidinic Endonuclease 1 (APE1) (AID 1705; also: potency is read from the fitted curve at half-maximal effect;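 as to activity change, negative = inhibition: TAMRA fluorescence gain over two minutes as APE1 cuts a quenched THF abasic duplex; % is scaled to controls: 0 for no effect and ±100 for the full control effect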)
Method in brief: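 Activity read as rising fluorescence (598 nm emission, 525 nm excitation) from incision of a TAMRA/BHQ-2 duplex carrying a THF abasic site (50 nM). Compound and enzyme sat 15 min at RT before substrate start; signal change between first and third 60-s reads.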

[3] = Counterscreen for APE1 Inhibitors: Fluorescent Dye Displacement Validation Assay (AID 1707); also: potency is read from the fitted curve at half-maximal effect;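 as to activity change, negative = inhibition: plate controls were ThO with dsDNA and no compound for no effect and ThO without dsDNA for full effect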
Method in brief: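 ThO 250 nM + dsDNA 50 nM (THF abasic site, 5'-TAMRA), Tris-HCl pH7.5/50mM NaCl/2 mM MgCl2/0.01% Tween-20; compounds pin-transferred; ex 480/em 540 nm endpoint. Neutral = no compound; no-DNA ThO wells = negative control.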

[4] = target: Endonuclease 4 (Escherichia coli (strain K12)) (UniProt P0A6C1); assay: Counterscreen for APE1 Inhibitors: qHTS Validation Assay for Inhibitors of Endonuclease IV (AID 1708); also: potency is read from the fitted curve at half-maximal effect; as to activity change, negative = inhibition: % is scaled to controls: 0 for no effect and ±100 for the full control effect
Method in brief: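 Concentration-response counterscreen run identically to the APE1 assay: 15 min room-temperature preincubation of 2 nM enzyme with compound, reaction started with 50 nM quenched abasic DNA, progress taken from kinetic fluorescence.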

[5] = qHTS for differential inhibitors of proliferation of Plasmodium falciparum line 7G8 (AID 1815);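 also: potency is read from the fitted curve at half-maximal effect; parasite growth measured after three days of incubation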
[6] = qHTS for differential inhibitors of proliferation of Plasmodium falciparum line GB4 (AID 1816); conditions: Potency: Plasmodium falciparum GB4 proliferation inhibition;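 also: parasite growth measured after 72 h incubation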; also: potency is read from the fitted curve at half-maximal effect;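 as to activity change, negative = inhibition: 0% = vehicle DMSO and -100% = reference inhibitor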
[7] = qHTS for differential inhibitors of proliferation of Plasmodium falciparum line W2 (AID 1883); conditions: Potency: Plasmodium falciparum W2 proliferation inhibition;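 also: parasites grown with compound for 72 h before lysis and staining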; also: potency is read from the fitted curve at half-maximal effect;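 as to activity change, negative = inhibition: 0% = vehicle wells and -100% = control inhibitor wells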
[8] = qHTS for differential inhibitors of proliferation of Plasmodium falciparum line HB3 (AID 1886); conditions: Potency: Plasmodium falciparum HB3 proliferation inhibition;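 also: parasites grown with compound for 72 h before SYBR Green readout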; also: potency is read from the fitted curve at half-maximal effect;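 as to activity change, negative = inhibition: plate controls were vehicle for no effect and reference inhibitor for full effect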
[9] = Cell Viability - LYMP2-020 (AID 986);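 also: plate controls were DMSO only for no effect and tetraoctylammonium bromide at 92 µM for full effect; nearly all actives have a fitted effect of over 55% in size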
Method in brief: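 Human lymphoblastoid LYMP2-020 cells (2500/well) preincubated 5 h at 37 C, then treated 24 h at 37 C. Viability measured as intracellular ATP by CellTiter-Glo luminescence after 30 min at room temperature; AC50 from Hill fits.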

[10] = Cell Viability - LYMP2-024 (AID 988);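 also: plate controls were DMSO only for no effect and 92 µM tetraoctylammonium bromide for full effect; nearly all actives have a fitted effect of over 60% in size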
Method in brief: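 Human lymphoblastoid LYMP2-024 cells (2500/well) rested 5 hr, then treated with compound for 24 hr at 37 C in complete medium. Viability was measured as intracellular ATP by CellTiter-Glo luminescence. AC50 values came from Hill-equation fits.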

[11] = Cell Viability - LYMP2-026 (AID 989); also: % is scaled to controls: 0 for no effect and ±100 for the full control effect; nearly all actives have a fitted effect of over 50% in size
Method in brief: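 Human lymphoblastoid LYMP2-026 cells, 2500/well, exposed to compound 24 h at 37 C in complete medium. Viability as intracellular ATP by CellTiter-Glo luminescence; AC50 from Hill fits of qHTS concentration-response.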

[12] = target: alpha-glucosidase (Oryza sativa, rice) (UniProt Q653V4); assay: Counterscreen for Glucocerebrosidase Inhibitors: qHTS Assay for Rice alpha-Glucosidase at pH 5.0 (AID 997);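 also: 0% = full activity with enzyme and -100% = basal without enzyme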
Method in brief: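 Rice alpha-glucosidase (4 nM final) with 400 uM 4-methylumbelliferyl-alpha-D-glucopyranoside in citrate buffer pH 5.0, 20 min at room temperature, stopped at pH 10; fluorescence 365/440 nm, compounds 0.7 nM–77 uM, AC50 from Hill fits.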

[13] = qHTS Assay for Lipid Storage Modulators (AID 1519; calls by dose curve; as to activity change, negative = inhibition: % is scaled to controls: 0 for no effect and ±100 for the full control effect); conditions: Drosophila S3 cells, BODIPY lipid droplet/cell ratio, laser cytometry, cells loaded with oleic acid
Method in brief: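 Cells seeded at 5,000 per well were treated with compounds over a concentration series and loaded with oleic acid (400 uM, as added). Lipid droplet fluorescence (488 nm excitation, 500-530 nm channel) was read by laser-scanning cytometry and normalized to 20 uM Triacsin C.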

[14] = qHTS for differential inhibitors of proliferation of Plasmodium falciparum line 3D7 (AID 1876); also: potency is read from the fitted curve at half-maximal effect
[15] = qHTS for differential inhibitors of proliferation of Plasmodium falciparum line D10 (AID 1877);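 also: parasites grown with compound for 72 h before DNA staining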; also: potency is read from the fitted curve at half-maximal effect;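 as to activity change, negative = inhibition: plate controls were vehicle wells for no effect and reference inhibitor wells for full effect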
[16] = qHTS for differential inhibitors of proliferation of Plasmodium falciparum line Dd2 (AID 1882); conditions: Potency: Plasmodium falciparum Dd2 proliferation inhibition; also: nearly all actives have a fitted effect of over 65% in size; also: potency is read from the fitted curve at half-maximal effect;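 as to activity change, negative = inhibition: plate controls were DMSO vehicle for no effect and 0.29 µM artemisinin for full effect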
Method in brief: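 Dd2-infected erythrocytes (0.3% parasitemia, 2.5% hematocrit final) incubated with compound 72 h at 37 C, 5% CO2; lysed with saponin/Triton buffer containing SYBR Green I, incubated overnight in the dark, then read by fluorescence (485/535 nm). Normalized to 0.29 uM artemisinin and DMSO.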

[17] = Cell Viability - LYMP2-022 (AID 987);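 also: 0% = DMSO alone and full effect = tetraoctylammonium bromide at 92 µM; nearly all actives have a fitted effect of over 55% in size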
Method in brief: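 LYMP2-022 lymphoblastoid cells (2500/well, complete medium) were treated with compounds for 24 hours at 37 C; intracellular ATP was then read by CellTiter-Glo luminescence after 30 min at room temperature. AC50 values were derived from Hill-equation fits.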

[18] = Cell Viability - LYMP1-002 - Assay at 40 hr (AID 994);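 also: 0% = DMSO only and full inhibition = 92 µM tetraoctylammonium bromide; nearly all actives have a fitted effect of over 60% in size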
Method in brief: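 LYMP1-002 human lymphoblastoid cells (2500/well, complete medium) were treated with compounds for 40 hr at 37 C. Intracellular ATP was measured by CellTiter-Glo luminescence, and AC50 values came from Hill-equation fits of concentration-response data; tetraoctylammonium bromide was the positive control.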

[19] = qHTS Assay for Modulators of Human Peripheral Myelin Protein 22 (PMP22) Expression/Activity (AID 1967; active = well fitted curve in the direction sought with a large enough effect in the signal ratio; the % refers to the signal ratio;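 also: 0% = untreated cells and 100% end not stated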)
Method in brief: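 Readout is the corrected green/red luminescence ratio after 24 h compound exposure, normalised to untreated cells (0%). Engineered MSC80 mouse Schwann cells express green luciferase from the mouse Pmp22 promoter and red luciferase from EF-alpha as internal control.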

[20] = measured here: cell count channel max response
[21] = measured here: lipid channel max response

DNA repair nuclease/redox regulator APEX1 (Homo sapiens), sequence (P27695 whole entry, looked up): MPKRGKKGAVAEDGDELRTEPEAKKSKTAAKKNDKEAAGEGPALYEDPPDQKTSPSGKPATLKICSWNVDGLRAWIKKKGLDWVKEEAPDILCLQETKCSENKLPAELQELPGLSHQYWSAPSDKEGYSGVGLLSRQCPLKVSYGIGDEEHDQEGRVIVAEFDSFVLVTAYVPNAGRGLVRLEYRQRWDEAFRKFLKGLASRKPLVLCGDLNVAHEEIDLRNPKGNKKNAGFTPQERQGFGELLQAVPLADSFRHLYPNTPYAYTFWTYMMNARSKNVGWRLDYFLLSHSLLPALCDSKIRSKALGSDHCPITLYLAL
Alpha-galactosidase A (Homo sapiens), sequence (P06280 whole entry, looked up): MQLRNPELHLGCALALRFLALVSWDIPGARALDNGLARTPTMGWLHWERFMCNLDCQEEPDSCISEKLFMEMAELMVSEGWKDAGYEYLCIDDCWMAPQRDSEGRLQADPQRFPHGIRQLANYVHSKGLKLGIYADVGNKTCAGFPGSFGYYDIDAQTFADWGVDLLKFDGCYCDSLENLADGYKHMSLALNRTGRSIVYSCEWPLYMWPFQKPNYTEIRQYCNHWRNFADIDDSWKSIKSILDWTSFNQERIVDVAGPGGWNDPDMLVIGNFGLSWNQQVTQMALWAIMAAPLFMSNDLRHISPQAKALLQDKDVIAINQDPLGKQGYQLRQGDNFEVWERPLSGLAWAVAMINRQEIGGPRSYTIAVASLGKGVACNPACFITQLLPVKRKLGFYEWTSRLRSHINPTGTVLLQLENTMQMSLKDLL

Cn1ccc2cc3c(cc21)CCN3C(=O)Nc1cccnc1
active: Potency [5] 10 µM | Potency [6] 11.2 µM | Potency [7] 10 µM | Potency [8] 12.6 µM
inactive: outcome [1] | Potency [2] | Potency [3] | Potency [4]

O=c1[nH]cc(F)c(=O)[nH]1
3.09% and 58.9%: max response [13, 20]
12.8% and 58.3%: max response [13, 21]
inactive: outcome [9] | outcome [10] | outcome [11] | outcome [1] | outcome [12] | activity change, negative = inhibition ([13]; at 57.5 µM (top of the series)) 6.92% and -0.382% | Potency [2] | Potency [3]

CC(C)Cc1ccc(C(C)C(=O)O)cc1 (stereo unspecified)
inactive: outcome [1] | Potency [2] | Potency [3] | Potency [6] | Potency [14] | Potency [15] | Potency [16] | Potency [7] | Potency [8]

CCCNCC(O)COc1ccccc1C(=O)CCc1ccccc1 (stereo unspecified)
inactive: activity change, negative = inhibition ([13]; at 57.5 µM (top of the series)) 6.61% and -1.46% | Potency [2] | Potency [3]
14% and 22.1%: max response [13, 21]
8.1% and 22.1%: max response [13, 20]
active: Potency [6] 0.355 µM | Potency [14] 0.891 µM | Potency [15] 2.24 µM | Potency [16] 1 µM | Potency [7] 0.316 µM | Potency [8] 1 µM

COc1cc2nc(N3CCN(C(=O)C4COc5ccccc5O4)CC3)nc(N)c2cc1OC (stereo unspecified)
active: Potency [5] 2.24 µM | Potency [6] 3.16 µM | Potency [14] 2.82 µM | Potency [15] 2.51 µM | Potency [16] 11.2 µM | Potency [7] 1.12 µM | Potency [8] 2.82 µM
inactive: Potency [2] | Potency [3] | Potency [4]

Cc1ccc(-c2cc(C(F)(F)F)nn2-c2ccc(S(N)(=O)=O)cc2)cc1
18.8%: max response [13, 20]
30%: max response [13, 21]
inactive: outcome [9] | outcome [17] | outcome [10] | outcome [11] | Potency [18] | activity change, negative = inhibition ([13]; at 57.5 µM (top of the series)) 7.63%

CN1C2CCC1CC(OC(=O)C(CO)c1ccccc1)C2 (stereo unspecified)
inactive: Potency [2] | Potency [3] | Potency [14] | Potency [15] | Potency [8] | Potency [19]

Cc1cn([C@H]2C[C@H](N=[N+]=[N-])[C@@H](CO)O2)c(=O)[nH]c1=O
inactive: outcome [9] | outcome [17] | outcome [10] | outcome [11] | Potency [18]

OCCN(CCO)c1nc(N2CCCCC2)c2nc(N(CCO)CCO)nc(N3CCCCC3)c2n1
active: Potency [5] 2 µM | Potency [6] 2.82 µM | Potency [14] 3.98 µM | Potency [15] 7.94 µM | Potency [16] 6.31 µM | Potency [7] 2.82 µM | Potency [8] 3.55 µM
inactive: activity change, negative = inhibition ([13]; at 25.7 µM (top of the series)) -0.0376% | Potency [4]
-18.6%: max response [13, 20]
-17.7%: max response [13, 21]

COc1ccccc1N1CCN(CC(O)COc2cccc3ccccc23)CC1 (stereo unspecified)
inactive: activity change, negative = inhibition ([13]; at 57.5 µM (top of the series)) 0.0402% | Potency [2]
-14.9%: max response [13, 21]
active: Potency [5] 11.2 µM | Potency [6] 14.1 µM | Potency [7] 10 µM | Potency [8] 12.6 µM
-17.8%: max response [13, 20]

CN(C)C(=O)C(CCN1CCC(O)(c2ccc(Cl)cc2)CC1)(c1ccccc1)c1ccccc1
inactive: outcome [1] | Potency [2] | Potency [3]

Cc1ccc(C(=O)Nc2ccc(S(=O)(=O)O)c3cc(S(=O)(=O)O)cc(S(=O)(=O)O)c23)cc1NC(=O)c1cccc(NC(=O)Nc2cccc(C(=O)Nc3cc(C(=O)Nc4ccc(S(=O)(=O)O)c5cc(S(=O)(=O)O)cc(S(=O)(=O)O)c45)ccc3C)c2)c1
-18.9% and 17.7%: max response [13, 21]
active: Potency [2] 8.91 µM | Potency [3] 4.47 µM | Potency [4] 4.47 µM | Potency [7] 12.6 µM
-19.7% and 7.39%: max response [13, 20]
inactive: outcome [1] | outcome [12] | activity change, negative = inhibition ([13]; at 57.5 µM (top of the series)) 2.55% and 9.29%

CCCCc1oc2ccccc2c1C(=O)c1cc(I)c(OCCN(CC)CC)c(I)c1
1.02%: max response [13, 21]
active: Potency [5] 2.82 µM | Potency [6] 2.51 µM | Potency [14] 2.82 µM | Potency [15] 7.08 µM | Potency [16] 6.31 µM | Potency [7] 2.24 µM | Potency [8] 3.98 µM
inactive: outcome [1] | activity change, negative = inhibition ([13]; at 57.5 µM (top of the series)) -1.96% | Potency [2] | Potency [3]
0.489%: max response [13, 20]
